KKLEB cytotox – cytotoxicity in KKLEB CF airway cells, primary screen, cytotoxicity control for CF NF-kB inhibitor project, cell-based, uHTS, fluorescence assay plates. KKLEB CF airway cells viability, ATPlite luminescence, overnight; hits give low values; cells stimulated with P. aeruginosa culture filtrate. hit rate 0.36% among 360,000. activity change (cytotoxicity), % at 5 µM;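 active = corrected activity change at or below -50% at 5 µM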
TRPM1 prom inh – inhibitors of MITF-dependent TRPM1 promoter reporter, primary screen, cell-based, SK-MEL-5, single point, luciferase | inhibition, % at 12.5 µM | AID 488899, 2010 | hit rate 0.83% among 330,000 | SK-MEL-5 TRPM1 promoter luciferase, 24 h;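 active = mean inhibition across replicates of 60% or more, whatever share of single replicates reaches that level; inconclusive = some that reach 60%, reason not given; inactive = mean inhibition across replicates below 60%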
CF NFkB block – inhibitors of PAF-induced NF-kB signaling, primary screen, cell-based, GFP fluorescence, uHTS; inhibition, % at 5 µM; hit rate 0.86% among 360,000; KKLEB NF-kB-GFP reporter, GFP fluorescence overnight;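 active = at least 50% inhibition at 5 µM, scaled per plate between neutral and stimulator controls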;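 also: PAF is a Pseudomonas aeruginosa culture filtrate used as stimulus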
HIF-2a block – HIF-2a reporter inhibitors, primary screen, luminescence, 786-0 RCC cells; hit rate 0.72% among 360,000; 786-0 RCC cells HIF-2a reporter, luciferase luminescence, overnight; inhibition, % at 18.8 µM;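 active = inhibition of the luminescence signal of 40% or more relative to plate controls, in a single-dose primary screen at 18.75 µM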
Peg3 prom inh – Peg3 promoter-driven luciferase inhibitors, primary screen, cell-based, HeLa, luciferase luminescence; HeLa PEG-Prom luciferase reporter, overnight; inhibition, % at 20 µM; hit rate 1.7% among 360,000; AID 588405, 2011;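 active = inhibition of at least 50% at 20 µM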
Shn3 inh set2 – reduction of Shn3 3'UTR firefly luciferase signal, primary screen, Schnurri-3 inhibitor project, cell-based, Clone20 osteoblasts, set 2. inhibition, % at 12.5 µM. hit rate 0.52% among 360,000. Clone20 osteoblast Shn3 3'UTR firefly luciferase, 24 h;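 active = mean inhibition of at least 75% with every replicate also reaching 75%; inconclusive = mean inhibition at least 75% but some replicate below; inactive = mean inhibition below 75%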
Numbers stand for hits; 0 = inactive; ? = inconclusive; - = not tested or not shown. Most compounds without a hit are left out; they make up all but 2.7% or so of the library.

SMILES | KKLEB cytotox | TRPM1 prom inh | CF NFkB block | HIF-2a block | Peg3 prom inh | Shn3 inh set2
CCOC(=O)c1c(CSc2nc(C)cc(C)c2C#N)n(C)c2cc(Br)c(OC(C)=O)cc12 | -54.6 | 0 | 0 | 0 | 0 | 0
COc1ccc(-c2cc(C(=O)Nc3ccccc3O)c3ccccc3n2)cc1OC | 0 | 0 | 0 | 0 | 0 | 0
Cc1cc(C(=O)c2ccccc2)c(NC(=O)CN2CCOCC2)s1 | 0 | 0 | 0 | 0 | 0 | 0
Cc1c(C(=O)Nc2cccc(Cl)c2)oc2ccc(S(=O)(=O)N3CCC4(CC3)OCCO4)cc12 | 0 | 0 | 0 | 0 | 58 | 0
CC(=O)C1=C(O)CC(c2ccccc2)CC1=NCCc1c(C)[nH]c2ccc(C)cc12 (stereo unspecified) | 0 | - | 0 | 0 | 0 | 0
COc1cc(/C=C/C(=O)N2CCCN(C(=O)/C=C/c3cc(OC)c(OC)c(OC)c3)CC2)cc(OC)c1OC | 0 | 0 | 0 | 0 | 0 | 0
O=[N+]([O-])c1ccc(N2CCN(Cc3ccccc3)CC2)c2c1no[n+]2[O-] | -61 | - | 0 | 0 | 95 | 0
CC1CCN(CCCNC(=O)c2ccc3c(=O)n(Cc4ccc(Cl)cc4)c(=S)[nH]c3c2)CC1 | 0 | 0 | 0 | 0 | 113.8 | 0
CCOc1cc(CNCc2ccccc2)ccc1OCc1ccc(Cl)cc1 | 0 | 0 | 0 | 0 | 0 | 92
O=c1c2ccccc2sc2ccc(NCCCN3CCOCC3)cc12 | 0 | 0 | 0 | 0 | 0 | 0
CN1CCN(c2ccc(NC(=O)c3ccc(-c4ccc(Cl)cc4)o3)cc2)CC1 | 0 | 0 | 0 | 0 | 97.8 | 0
O=C(NC1CCCC1)C(c1ccccc1)n1c(-c2cccc3ccccc23)nc2ccccc21 (stereo unspecified) | - | - | - | 0 | - | -
C[C@@H]1CCCN1[C@H]1CS(=O)(=O)N[C@@H]1COCc1ccccc1 | 0 | - | 0 | 0 | 0 | 0
COc1ccc(NC2=C(Cl)C(=O)N(CCc3ccccc3)C2=O)c(OC)c1 | 0 | 0 | 0 | 0 | 0 | 0
CCCS(=O)(=O)NC(=O)C1(C)CCN(C(=O)c2ccc3ccccc3n2)C1 (stereo unspecified) | 0 | - | 0 | 0 | 0 | 0
CCOC(=O)Cc1c(C)nc2c(-c3cccc(Br)c3)c[nH]n2c1=O | 0 | 0 | 0 | 0 | 58 | 0
CC1=C(C(=O)N(C)C)CC(CC(=O)NC2CCCCC2)C(=O)N1Cc1ccc(F)cc1 (stereo unspecified) | 0 | - | 0 | 0 | 0 | 0
CCOCc1nc(N)nc(N)c1-c1cccc(Cl)c1 | 0 | - | 0 | 0 | 0 | 0
CCCCCCn1cc(CN2CC(N3CCN(C4CCN(C)CC4)CC3)CS2(=O)=O)nn1 (stereo unspecified) | - | - | - | 0 | - | -
CC[C@@]1(c2ccccc2OC)ON(c2ccccc2C(F)(F)F)C1=O | 0 | 0 | 59 | 0 | 81 | 0
C=CCNC(=O)/C(C#N)=C/c1c(N(Cc2ccccc2)Cc2ccccc2)nc2ccccn2c1=O | 0 | 0 | 0 | 0 | 50 | 0
CCOC1=C2CN(S(=O)(=O)c3ccc(C)cc3)[C@H](c3cccc4ccccc34)C[C@H]2C(C#N)(C#N)C(C#N)(C#N)C1 | 0 | - | 0 | 0 | 52 | 0
COC(=O)C1(C(=O)OC)C[C@H](c2ccc(OC)cc2)N(Cc2ccccc2OC)[C@@H]1c1cccs1 | - | - | - | 0 | - | -
CCN1CCN(Cc2ccc(NC(=O)c3cc(NC(=O)c4nccnc4N)cc(OC)c3)cc2C(F)(F)F)CC1 | 0 | 73 | 0 | 0 | 0 | 0
O=C1Nc2ccccc2/C1=C\C(=O)c1ccccc1 | 0 | 0 | 0 | 0 | 65 | 0
SMILES | KKLEB cytotox | TRPM1 prom inh | CF NFkB block | HIF-2a block | Peg3 prom inh | Shn3 inh set2
S=C(c1cn(CCOc2ccccc2)c2ccccc12)N1CCCC1 | 0 | 0 | 0 | 0 | 0 | 0
COc1ccc(CCNCc2ccc(-c3ccccc3)cc2)cc1OC | 0 | 0 | 0 | 0 | 87 | 0
COc1ccc(NC(=O)c2ccc(NC3CC(=O)N(c4ccc(C)cc4C)C3=O)cc2)cc1 (stereo unspecified) | -56 | 0 | 0 | 0 | 0 | 0
CC(C)C1C(=O)N(Cc2cn(CCC3OCCO3)nn2)CCS(=O)(=O)N1Cc1ccc(-c2ccc(Cl)c(Cl)c2)cc1 (stereo unspecified) | 0 | - | 0 | 0 | 59.9 | 88.8
COc1cc(Cl)c([C@@H]2C[C@H]3CN(c4ccccc4)C(=O)[C@]34CCCN24)cc1OC | 0 | 0 | 0 | 0 | 0 | 0
C[C@H](NC(=O)c1[nH]cnc1C(=O)Nc1ccc(CNC(=O)OC(C)(C)C)cc1)C(=O)OCc1ccccc1 | 0 | 0 | 0 | 0 | 97 | 0
CCCCN1C(=O)C(CC(=O)NCCN2CCOCC2)CC(C(=O)N(C)C)=C1C (stereo unspecified) | 0 | - | 0 | 0 | 0 | 0
O=[N+]([O-])c1ccc(/C=N/Nc2nc(-c3ccccc3)c3cc(Br)ccc3n2)o1 | 0 | 0 | 0 | 0 | 62 | 0
O=c1cc(CSc2ccc(Cl)cc2)nc(-c2ccccn2)[nH]1 | 0 | 67 | 0 | 0 | 91 | 0
COc1ccc(O)c(/C=N/Nc2nc(C)cc(-c3ccccc3)n2)c1 | 0 | 0 | 0 | 0 | 0 | 0
CSCCC(NC(=O)CCC(=O)OCC(=O)[C@@]1(O)CCC2[C@@H]3CCC4=CC(=O)C=C[C@]4(C)C3[C@@H](O)C[C@@]21C)C(=O)O (stereo partly specified) | 0 | 0 | 72 | 0 | 0 | 0
Cc1cc(N2CCN(C)CC2)nc2ccc(NC(=S)NCCN3CCc4ccccc4C3)cc12 | 0 | 77.8 | 0 | 0 | 60.6 | 0
CCOc1ccc(S(=O)(=O)NC(C)(C)C)cc1-c1nc2c(C(C)(C)C)nn(C)c2c(=O)[nH]1 | 0 | 0 | 0 | 0 | 52.5 | 0
CC(/C=N/NC(=O)c1cc(-c2cccnc2)nc2c1c(C)nn2-c1ccccc1)=C\c1ccccc1 | 0 | 0 | 0 | 0 | 51 | 0
O=C(CS(=O)c1ccc(C(F)(F)F)cc1[N+](=O)[O-])Oc1ccccc1 (stereo unspecified) | 0 | 88 | 57 | 0 | 80 | 0
COc1ccccc1-n1cc([C@@H]2C[C@H]3CN(c4ccccc4)C(=O)[C@]34CCCN24)cn1 | -56 | 0 | 86 | 0 | 98 | 97
CCOC(=O)CSc1nnc(-c2c[nH]c3ccccc23)o1 | 0 | 0 | 0 | 0 | 0 | 0
C[C@@H]1O[C@@H](O[C@H]2[C@H](Oc3cc(O)c4c(c3)OC(c3ccc(O)cc3)CC4=O)O[C@H](CO)[C@@H](O)[C@@H]2O)[C@H](O)[C@H](O)[C@H]1O (stereo partly specified) | -54 | 0 | 0 | 0 | 0 | 0
CC(C)(C)N1C(=O)c2ccccc2NC(=O)C1C(=O)NCCc1ccccc1F (stereo unspecified) | - | - | - | 0 | - | -
CN1Cc2c(N3CCOCC3)nc3sc(C#N)c(N)c3c2CC1(C)C | 0 | 0 | 0 | 0 | 0 | 0
